Hits are enriched below; roughly 12% of the tested compounds scored in any of these assays.
Pf growth 48h = P. falciparum growth inhibition at 48 hours (one generation) | actives 5.9% (n = 310,000) | P. falciparum luciferase growth in erythrocytes, 48 h | AID 504832 | Potency, µM (series often up to 28.7 µM), for the others: at the highest dose activity change, negative = inhibition, hits mostly inhibitors; note: % is set by controls: 0 for no effect and ±100 for the full control effect
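Read-out is firefly luciferase luminescence from an integrated reporter in P. falciparum, so falling signal marks reduced parasite growth. Infected erythrocytes were at 2% hematocrit and 0.1% parasitemia (final) in Albumax-supplemented RPMI 1640.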
SARS PLP yeast = SARS-CoV PLP inhibition in yeast | Potency, µM (highest dose often 32.9 µM), for inactives: top-dose activity, positive = growth rescue, hits mostly activators | S. cerevisiae expressing SARS-CoV PLpro, growth rescue | AID 485353 | actives 0.19% (n = 330,000); calls by dose curve; note: 0% is about no effect; nearly all actives have a fitted effect of over 55% in size
NS1 function inh = influenza NS1 inhibition. Potency, µM (titrated, usually from 46.1 µM), without a hit: at the highest dose activity, positive = more growth. actives 0.4% (n = 270,000). AID 2326; calls by dose curve; note: actives are rising curves; nearly all actives have a fitted effect of over 50% in size
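In this qHTS, NS1 from influenza A is expressed in budding yeast, where it slows growth. Cells are switched from glucose to 2% galactose medium (pH 6.0, -URA), treated with compound, and growth recovery is read at OD600.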
Pf growth 96h = inhibits malaria parasite growth, 96 h; P. falciparum luciferase reporter growth, 96 h; Potency, µM (titrated, usually from 28.7 µM), for the others: at the highest dose activity change, negative = inhibition, actives largely listed as inhibitors; actives 6.9% (n = 320,000); AID 504834; note: % is set by controls: 0 for no effect and ±100 for the full control effect
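Delayed-death screen, second-generation endpoint: infected erythrocytes, 2% hematocrit, 0.05% parasitemia final; 96 hours at 37 C, 5% CO2; luciferase detection reagent; luminescence decrease equals reduced growth.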
AMA1-RON2 inh = disrupts binding of P. falciparum AMA1 to RON2; AlphaScreen AMA1-biotinylated RON2 peptide binding; actives 0.2% (n = 360,000); Potency, µM (series often up to 58.2 µM), for inactives: at the top dose activity change, negative = inhibition, usual class: inhibitors;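 note: 0% = vehicle wells and -100% = peptide control; nearly all actives have a fitted effect of over 45% in size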
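AMA1 (3D7) with his tag at 25 nM final met compounds first, then biotinylated RON2 peptide at 25 nM; detection used donor plus acceptor beads, 10 µg/mL apiece, read by AlphaScreen after 30 min at room temperature.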
HCV inhibitor = blocks hepatitis C virus | AID 651820 | Potency, µM (highest dose often 41.8 µM), without a hit: at the top dose activity change, negative = inhibition, usual class: inhibitors | Huh7.5.1 HCVcc-Cre infection, luciferase reporter, 44 h | actives 3.4% (n = 340,000); note: % is set by controls: 0 for no effect and ±100 for the full control effect
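Luciferase read-out (15 sec integration) after a 15 min room-temperature substrate step quantifies HCVcc-Cre infection. Cells, 1,000 per well, had compound added 4 h post-plating, then virus at ~0.5 moi, and were cultured 44 h.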
Numbers without * were called inactive; ? = inconclusive; . = no result given; [ ] = dose if it differs, or a comment. Unless noted, calls come from the whole dose curve; as a rule, active = well fitted curve in the direction sought with a large enough effect; inconclusive = small, poorly fitted or top-dose-only effect, or another doubt; inactive = no such curve, though single readings can be large; an effect the other way counts as inactive or inconclusive. Potency is the fitted concentration of half-maximal effect.

SMILES	Pf growth 48h	SARS PLP yeast	NS1 function inh	Pf growth 96h	AMA1-RON2 inh	HCV inhibitor
CC(C)CCNC(=O)c1ccc(-n2cnc3cccnc32)cc1	-17%	0%	-2%	29%	9%	-15%
CCCCNC(=O)c1cc2nc(-c3ccc(OC)cc3)cc(C(F)(F)F)n2n1	.	.	.	.	16%	.
CCc1nc(Nc2ccc(F)cc2)c2oc3ccccc3c2n1	?	-5%	-54%	?	0%	10µM*
Cc1cccc(C(=O)OCC(=O)NCC2COc3ccccc3O2)c1 (stereo not drawn)	12%	9%	.	19%	9%[11.6 µM]	5%
O=C(Nc1cccnc1)c1ccc(Cl)c(S(=O)(=O)N2CCc3ccccc32)c1	2.6µM*	-2%	.	3.7µM*	7%	-29%
CCC(C)NCCOc1ccc(C(C)(C)c2ccccc2)cc1 (stereo not drawn)	?	0%	0%	-25%	-13%	10µM*
CCCCNC(=S)NNc1c(Cl)cc(Cl)cc1Cl	-2%	14%	.	8.3µM*	-8%	1%
c1ccc2sc(Sc3ncnc4sccc34)nc2c1	1.9µM*	3%	-25%	0.74µM*	5%	12%
COc1cc(OC)cc(C(=O)NCCSC2CCCCC2)c1	0%	-1%	-11%	50%	-7%	3.2µM*
COc1cccc(CN(Cc2ccccc2F)S(=O)(=O)c2ccc(S(=O)(=O)NCc3ccccc3)cc2)c1	?	26%	2%	?	1%	14%
N#Cc1c(NC(=S)NC(=O)C2CCCC2)sc2c1CCCCC2	-7%	-41%	12%	-27%	34%	?
O=C(Cn1cc(CNC(=O)C2CCCCC2)nn1)Nc1cc(C(F)(F)F)ccc1Cl	.	-36%	.	.	.	.
C#CCOCCOCCOCCNc1nc(N2CCOCC2)nc(N2CCN(C(=O)[C@H]([C@@H](C)CC)n3cc(CCCCN)nn3)CC2)n1	?	25%	4%	8.3µM*	-5%	-19%
Cc1ccc(C2=NCCn3c2c2ccc(C(F)(F)F)cc2[n+]3[O-])cc1	10µM*	1%	.	?	-4%	?
Cc1c([N+](=O)[O-])cc(C(=O)Nc2ccc(Cc3ccncc3)cc2)cc1[N+](=O)[O-]	13µM*	5%	7%	-4%	-11%	?
COc1ccc(-c2csc(NC(=O)CSc3nc(C)nc4sc(C(=O)O)c(C)c34)n2)cc1	?	1%	3%	?	-4%	6%
Cc1ccc(CN2C(=O)C3CCCN3c3ccc(S(=O)(=O)N4CCOCC4)cc32)cc1 (stereo not drawn)	4.7µM*	2%	24%	1.7µM*	.	.
CC(=O)c1ccccc1Oc1ncnc(N)c1[N+](=O)[O-]	-1%	0%	3%	-21%	3%	17%
CSCCCNC(=O)c1ccc(OC2CCN(CCc3ccccc3)CC2)cc1	?	0%	1%	13µM*	-4%	3%
O=C(Nc1nc(-c2ccccc2)cs1)c1cccs1	4%	-36%	-57%	177%	15%	?
O=C(c1cccc(Br)c1)N1CCN(C(=O)N2CCOCC2)CC1	7%	9%	-2%	18%	1%	-3%
COc1ccc(C(CNC(=O)CCNS(=O)(=O)c2ccc(Br)cc2)N2CCCC2)cc1 (stereo not drawn)	4.1µM*	-4%	.	2.1µM*	19%	?
Cc1ccc(NC(=O)CN(C)C(=O)COc2cc(F)ccc2[N+](=O)[O-])cc1	3%	0%	.	39%	9%	-1%
Cc1cccc(NC(=O)c2cccc(N3C(=O)CCC3=O)c2)c1	52%	29%	4%	-10%	-1%	7%
Cc1cccc(CC(=O)N2CCCC2)c1	20%	-9%	13%	-29%	-5%	10%
SMILES	Pf growth 48h	SARS PLP yeast	NS1 function inh	Pf growth 96h	AMA1-RON2 inh	HCV inhibitor
CC(=O)c1ccc(N2CCN(C(=O)c3cn(Cc4ccccc4)nc3-c3cccnc3)CC2)c(F)c1	13µM*	2%	.	9.3µM*	9%	?
CCc1nc(Nc2ccccc2)c2oc3ccccc3c2n1	-15%	-10%	-61%	0%	0%	?
COc1ccccc1C1=NNC(=Nc2cccc(S(=O)(=O)N(C)C)c2)SC1	1.9µM*	-3%	?	?	16%	13µM*
COc1cc(/C=C(/C(=O)c2cccs2)c2nc3ccccc3[nH]2)cc(OC)c1O	.	7%	5%	?	39%	10µM*
CC(C)(C)c1csc(Sc2ncccc2[N+](=O)[O-])n1	?	-1%	-3%	-4%	-21%	-10%
OCCNCc1c(OCc2ccc(Cl)cc2)ccc2ccccc12	0%[0.00184 µM]	12%	0%	-18%	-9%	11µM*
CCOC(=O)N1CCN(C(=O)C(=O)NNC(=O)COc2ccc(Cl)cc2)CC1	7%	12%	6%	-14%	48%	11%
CCCCn1c(=N)n(CC(=O)c2ccc(Br)s2)c2ccccc21	10µM*	0%	-4%	12µM*	-4%	?
Cc1cc(C)cc(NC(=O)c2cccc(N3C(=O)C4C5C=CC(C5)C4C3=O)c2)c1 (stereo not drawn)	?	1%	8%	4.7µM*	-3%	-12%
c1ccc(-c2ccc(-c3nc(-c4cccnc4)no3)cc2)cc1	.	2%	-46%	14%	4%	?
COc1cc2c(cc1NC(=O)CSc1ccccc1)oc1ccccc12	36%	-26%	2%	35%	-4%	?
CCOC(=O)N1CCN(C(=O)CSc2ccc(C(=O)OC)cc2[N+](=O)[O-])CC1	-19%	-1%	-4%	4.7µM*	-7%	-9%
Cc1ccc(-c2c(C(=O)N(C)Cc3ccccc3)oc(=O)c3ccccc23)cc1	?	-47%	-12%	4.7µM*	-18%	0%
CC(C)CNC(=O)CSc1ccc(S(=O)(=O)N2CCN(C)CC2)cn1	-1%	0%	.	?	4%	-1%
Cc1sc(NC(=O)C2C3C=CC(C3)C2C(=O)O)c(C(N)=O)c1-c1ccc(C(C)C)cc1 (stereo not drawn)	1%	3%	-14%	-6%	7%	12%
COc1ccc(S(=O)(=O)N2CCCCCC2)cc1C(=O)NCc1ccc(C)cc1	15µM*	-3%	.	12µM*	15%	-25%
Cc1ccc(CN2CCNC(=O)C2CC(=O)N(C)C2CCCCC2)cc1 (stereo not drawn)	?	-6%	15%	-5%	-9%	-8%
COc1cccc(Nc2ncnc3ccc(Br)cc23)c1	.	.	.	.	15%	.
Cc1ccc(-n2nc3c(=O)n(CC(=O)NC4CCCCCC4)nc(C)c3c2C)cc1	15%	-3%	4%	13µM*	14%	-18%
COc1cccc(NC(=O)NNC(=O)CCc2ccc(O)c(O)c2)c1	-11%	15%	3%	-1%	-27%	13%

Source: PubChem
